The list is not random: actives were taken first. Their share in the collection is about 6.7%.
MCF10A rerep: A quantitative high throughput screen for small molecules that induce DNA re-replication in MCF 10a normal breast cells. MCF 10A DNA re-replication, Hoechst nuclear intensity, 48 h. Potency, µM (series often up to 46.1 µM), for inactives: top-dose activity, positive = re-replication, actives largely listed as activators. 350,000 compounds, 2.9% hits; note: % of control where 0% means no effect; nearly all actives have a fitted effect of over 50% in size
KB-V1 MDR tox: qHTS assay for MDR1-selective chemotherapeutics: Primary screen using the drug-selected MDR subline cells KB-V1; KB-V1 MDR cells viability, CellTiter-Glo, 72 h; Potency, µM (series often up to 46.1 µM), usual class: cytotoxic; 400,000 compounds, 3.4% hits; AID 1347076, 2019; note: % is set by controls: 0 for no effect and ±100 for the full control effect; nearly all actives have a fitted effect of over 60% in size
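Readout: CellTiter-Glo luminescence, 10 min after addition. Cells: KB-V1 MDR subline, 72 h at 37 degrees C with compound. Analysis: corrected, normalized data fitted to concentration-effect curves.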
KB-3-1 tox: qHTS assay for MDR1-selective chemotherapeutics: Primary screen using the parental adenocarcinoma cell KB-3-1; Potency, µM (titrated, usually from 46.1 µM), actives largely listed as cytotoxic; AID 1347075, 2019; KB-3-1 viability, CellTiter-Glo ATP luminescence, 72 h; 400,000 compounds, 1.4% hits; note: % is set by controls: 0 for no effect and ±100 for the full control effect; nearly all actives have a fitted effect of over 60% in size
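Cytotoxicity in the drug-sensitive parental line KB-3-1 was scored as loss of CellTiter-Glo luminescence following 72 h incubation with compound. Values come from curve fitting of normalized concentration-response data.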
SW480 rerep: A quantitative high throughput screen for small molecules that induce DNA re-replication in SW480 colon adenocarcinoma cells. SW480 DNA re-replication, Hoechst DNA content imaging, 48 h. Potency, µM (highest dose often 46.1 µM), without a hit: at the top dose re-replication activation, hits mostly activators. 340,000 compounds, 1.8% hits; note: % of control where 0% means no effect; nearly all actives have a fitted effect of over 55% in size
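Hoechst fluorescence of nuclei (405 nm excitation, 500-530 nm emission) measured by plate-scanning imager after 48 hr compound exposure at 37 C; re-replication scored as increased number of nuclei with elevated intensity.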
PINK1 modulator: A Quantitative High throughput Screen to Identify Chemical Modulators of PINK1 Expression. PINK1 immunofluorescence, high-content cytometry, 24 h. Potency, µM (top dose mostly 76.6 µM), without a hit: at the highest dose activation (PINK1 increase), actives largely listed as activators. 410,000 compounds, 0.2% hits. AID 624263, 2012; active = well fitted activation curve with a large enough effect; inconclusive = small, poorly fitted or top-dose-only effect; cell line not stated here; note: % of control where 0% means no effect; nearly all actives have a fitted effect of over 65% in size
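Stable cell line, 250 cells/well, 12 h attachment; compounds pinned at 5 concentrations, 24 h; CCCP control. Fixed with nuclear dye, primary antibodies 12 h at 10 degrees C, secondary plus cell stain; laser-scanning cytometer read.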
* = called active by the depositor; i = inactive; ? = inconclusive; . = no result given; [ ] = another dose, or the depositor's remark. Unless noted, calls come from the whole dose curve; as a rule, active = well fitted curve in the direction sought with a large enough effect; inconclusive = small, poorly fitted or top-dose-only effect, or another doubt; inactive = no such curve, though single readings can be large; an effect the other way counts as inactive or inconclusive. Potency is the fitted concentration of half-maximal effect.

SMILES | MCF10A rerep | KB-V1 MDR tox | KB-3-1 tox | SW480 rerep | PINK1 modulator
O=C(Nc1ccc(Cl)cc1)C1Cc2c(-c3ccccc3Oc3ccccc3)ccnc2O1 (configuration not stated) | . | ? | ? | . | 1%
COCCNC(=O)CSc1nc2ccccc2c(=O)n1CCCC(=O)NCc1ccccc1 | 0% | 16µM* | i | 3% | 3%
CCCCCCCCSc1nnc(CSc2nc3nc(C)cc(C)n3n2)o1 | ? | 2.6µM* | ? | -5% | 0%
CCC(Sc1nnc2c(n1)[nH]c1ccccc12)C(=O)Nc1ccccc1OC (configuration not stated) | . | ? | i | . | 2%
CCC12CN3CC(CC)(CN(C1)C3c1cc(Br)ccc1OC)C2=O (configuration not stated) | . | i | i | . | 0%
Cc1ccccc1Cn1nnc(C(=O)Nc2cccc(C)c2C)c1N | 15µM* | 13µM* | ? | 3% | 2%
COc1ccc(-c2nc(-c3cccc(C)c3)nc(N3CCN(C)CC3)c2C#N)cc1 | ? | 4.6µM* | 5.8µM* | ? | 5%
COc1ccc(S(=O)(=O)N2CCCc3ccccc32)cc1OC | 10% | i | ? | ? | 2%
CCN(C(=O)COC(=O)/C=C/c1c(C)nn(Cc2ccc(C)cc2)c1C)C1CCS(=O)(=O)C1 (configuration not stated) | -3%[9.22 µM] | i | i | 16µM* | 0%
COc1ccc(OC)c(S(=O)(=O)N2CCC(C(=O)Nc3cc(C)ccc3C)CC2)c1 | ? | ? | i | 4.6µM* | 3%[38.3 µM]
COC(=O)[C@]12CCCCC=C1N(Cc1cccc3ccccc13)C(=O)[C@H](CC(=O)NCc1cccc3ccccc13)C2 | . | i | i | . | 0%
CCOc1ccc(CCNC(=O)C2CCC(=O)N2C2CCCCC2)cc1OCC (configuration not stated) | -3% | i | i | -3% | 4µM*
COc1cc2cc(CNc3ccc(C)cc3)c(=O)n(CC(=O)Nc3ccc(C(C)C)cc3)c2cc1OC | . | i | i | . | 13%
Nc1ccc2nc(SCc3ccccc3F)sc2c1 | 21µM* | i | i | 5% | 11%
COc1cccc(CNC(=O)CN2C(=O)CSc3c2c(C)nn3-c2ccccc2)c1 | . | i | i | . | 0%
Cc1ccc(N2C(=O)N(CC(=O)N3c4ccccc4CC3C)C(=O)C2C)cc1 (configuration not stated) | -1% | i | i | -2% | 4%
C=CCn1c(SCC(=O)c2[nH]c(C)c(C(=O)OCC)c2C)nc2scc(-c3ccc(OC)c(OC)c3)c2c1=O | 3.3µM* | ? | i | 13µM* | 12%
CCCn1c(C)cc(C(=O)COc2ccc(C)nc2[N+](=O)[O-])c1C | ? | 16µM* | i | ? | 5%
CCOc1ccc(NC(=O)CC2C(=O)N(C)C(=S)N2Cc2ccco2)cc1 (configuration not stated) | -1% | i | i | -239% | -1%
C/C=C/c1ccc(OCC(=O)OCc2csc(CC(=O)Nc3ccccc3C)n2)c(OC)c1 | 1% | i | i | -6% | 1%
Cc1ccn2c(NCc3ccco3)c(-c3ccccc3)nc2c1 | . | . | . | . | 0%
O=C(Nc1ccc(Cl)cc1Cl)c1ccc(-c2ccccc2)cc1 | 1% | i | i | -4% | 0%
O=C(NCc1cccnc1)c1ccc(COc2ccc3c(c2)CCC3)o1 | ? | 18µM* | i | 9% | 0%[38.3 µM]
Cc1cc(C(=O)CCl)c(C)n1-c1cccc([N+](=O)[O-])c1 | ? | 23µM* | 16µM* | ? | -4%
N#CC(C#N)=C1C=CC=CN1/C(=C\c1ccco1)C(=O)c1ccc(Cl)cc1 | 1.6µM* | i | i | 2.6µM* | -3%
SMILES | MCF10A rerep | KB-V1 MDR tox | KB-3-1 tox | SW480 rerep | PINK1 modulator
CO[C@H]1[C@H](NC(=O)c2ccsc2)c2ccccc2C12CCN(Cc1cc3ccccc3o1)CC2 | . | . | . | . | 0%
CCn1c2ccccc2c2cc(NC(=O)c3ccc(Br)o3)ccc21 | ? | i | i | 0% | 1%
CCOc1ccc(CCNC(=O)CN2C(=O)COc3ccc(S(=O)(=O)N(CC)CC)cc32)cc1 | . | i | i | . | 1%
CC(=O)Nc1cc2c(cc1Cl)-c1ccccc1C2O (configuration not stated) | 6% | i | i | 2% | 0%
Cc1ccc(NC(=O)C(Cc2ccccc2)NC(=O)OCc2ccccc2)cc1C (configuration not stated) | 0% | 5.8µM* | i | 26% | ?
CCCCOc1ccc(/C=C/C(=O)N(CC)CC(=O)Nc2ccc3c(c2)OCCO3)cc1OC | 20% | i | i | ? | 6%
O=C(NCc1noc2ccccc12)N1CCN(c2ccccc2)CC1 | . | i | i | . | 0%
CCc1cc(=O)oc2cc(C)c(CN3CCCCC3)c(O)c12 | 23% | 16µM* | i | -5% | 7%
CN(Cc1ccccc1)C(=O)c1cccnc1 | 3% | i | i | -9% | -1%
CCOC(=O)c1c(C=O)c(C)n(Cc2ccc(Cl)cc2)c1C | 12µM* | 3.7µM* | i | 1% | 2%
Nc1nc(Br)c2c(F)cccc2c1-c1ccc(Cl)cc1 | 7.3µM* | i | i | 21µM* | -1%[38.3 µM]
CCCCn1c(C)nc2cc(S(=O)(=O)N3CCOCC3)ccc21 | 0% | i | i | 4% | 4%
CCCn1c(SCC(=O)NCCc2ccccc2)nnc1-c1ccccn1 | 4% | ? | i | -1% | -2%
CCOC(=O)c1cc(-c2ccc(C)cc2)n(CCC(=O)NCc2ccccc2)c1C | . | i | i | . | 1%
O=C(Cn1cc(S(=O)(=O)c2ccccc2)c(=O)c2cc3c(cc21)OCO3)Nc1ccc(Cl)cc1 | . | i | i | . | 0%
CC(C)CC(c1nnnn1Cc1ccco1)N1CCN(c2cccc(Cl)c2)CC1 (configuration not stated) | ? | ? | 10µM* | ? | 3%
COc1cccc(C(=O)NNC(=O)CCN2CCN(c3ccccc3)CC2)c1 | 2% | i | i | -2% | 0%
O=C(CSc1ccc(-c2cccs2)nn1)Nc1ccccc1 | 16% | 12µM* | i | -2% | 0%
O=C(c1ccc(C(F)(F)F)cc1)N1CCN(c2ccc(N3CCOCC3)nn2)CC1 | 14% | 16µM* | i | -8% | -1%
CCOc1ccc(C(=O)Nc2nc3ccccc3[nH]2)cc1OCC | 18% | 5.2µM* | ? | 2% | 7%
O=C(NC1CCCCC1)C(c1cccs1)N(C(=O)Cc1c[nH]c2ccccc12)c1ccc(F)cc1 (configuration not stated) | 1% | i | i | 0% | .
O=C(Cc1n[nH]c(=O)c2ccccc12)OCC(=O)c1ccc2c(c1)OCCO2 | 2.1µM* | ? | 1.5µM* | 4.6µM* | 6%

Screening data (PubChem BioAssay)
